Inconclusive results are not listed. Active and inactive are the calls of the source. Calls follow the shape of the dose curve; as a rule, active = well fitted inhibition curve with a large enough effect; inconclusive = small, poorly fitted or top-dose-only effect; inactive = no such curve, though single readings can be large or run the other way.
Assay: Counterscreen qHTS for small molecule stabilizers of the endoplasmic reticulum resident proteome: GLuc-NoTag assay (AID 1508627);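 as to activity change, negative = inhibition: 0% = thapsigargin alone and -100% = DMSO vehicle control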
Conditions: Gaussia luciferase NoTag secretion counterscreen, luminescence, thapsigargin 100 nM for final 4 h; series mostly up to 76.4 µM; activity change, negative = inhibition: at the top concentration
Text: Assay Provider: Brandon K. Harvey Ph.D.
National Institute on Drug Abuse, National Institutes of Health, Baltimore, MD
Endoplasmic reticulum (ER) dysregulation is associated with human pathologies including neurodegenerative, cardiovascular, muscular, and diabetic conditions. Maintenance of ER calcium is critical for functions of the ER and its depletion can lead to loss of ER resident proteins, in a process termed exodosis. Therapeutic compounds capable of attenuating the redistribution of ER proteins under pathological conditions may slow or stop disease progression. To identify such compounds, we performed a quantitative high-throughput screen (qHTS) using the SERCaMP assay, which monitors secretion of ER resident proteins triggered by calcium depletion.
SERCaMP was initially developed as a reporter of ER calcium homeostasis using a Gaussia luciferase with a modified signal peptide and carboxy-terminus (GLuc-SERCaMP), modifications that confer secretion of the reporter in response to ER calcium depletion (Henderson et al., 2014). The assay was used to screen 9,501 compounds, including a collection of drugs approved by the FDA (US), EMA (EU), NHI (Japan), and HC (Canada) regulatory agencies (Huang et al., 2011). Since the SERCaMP reporter reflects the exodosis phenomenon (Trychta et al., 2018a), compounds identified in the screen have the potential to prevent exodosis by different mechanisms such as stabilizing ER calcium or augmenting ERS retrieval.
1. Henderson, M.J., Wires, E.S., Trychta, K.A., Richie, C.T., and Harvey, B.K. (2014). SERCaMP: a carboxy-terminal protein modification that enables monitoring of ER calcium homeostasis. Mol Biol Cell 25, 2828-2839.
2. Huang, R., Southall, N., Wang, Y., Yasgar, A., Shinn, P., Jadhav, A., Nguyen, D.T., and Austin, C.P. (2011). The NCGC pharmaceutical collection: a comprehensive resource of clinically approved drugs enabling repurposing and chemical genomics. Sci Transl Med 3, 80ps16.
3. Trychta, K.A., Back, S., Henderson, M.J., and Harvey, B.K. (2018a). KDEL Receptors Are Differentially Regulated to Maintain the ER Proteome under Calcium Deficiency. Cell Rep 25, 1829-1840 e1826.
SEQUENCE No. (1, 2, 3, etc.); […] (e.g., Cells, Incubation, Reagent, etc.); VALUE and DESCRIPTION.
1; Reagent; 5 uL; 1000 SH-SY5Y cells per wells
3; Compound; 23 nL; Control inhibitor / compound library
5; Reagent; 100 nM; Thapsigargin
7; Reagent; 1 uL; 0.5x coelenterazine
8; Detection; Luminescence; ViewLux imaging system
NOTES (numbers refer to sequence above)
1; SH-SY5Y human neuroblastoma cells stably expressing the constitutively secreted GLuc (SH-SY5Y-GLuc-NoTag) cells were seeded in 1,536 well white tissue culture treated plates (Corning, Cat# 7464) in DMEM-high glucose-sodium pyruvate (ThermoFisher Scientific, Cat #10569) supplemented with 10% bovine growth serum (Hyclone), 10 U/ml penicillin (Gibco), 10 ug/ml streptomycin (Gibco), and 20 mM HEPES.
2; Assay plates were incubated for 5 hour at 37C in a humidified incubator containing 5% CO2.
4; Cells were then incubated for 19 hours at 37C, 5% CO2.
5; Thapsigargin was added at 100 nM to deplete ER calcium stores.
6; Cells were incubated for 4 hour (37 °C, 5% CO2)
7; Gaussia luciferase in the medium was measured by adding 1 ul of 0.5x coelenterazine (final concentration 0.07x) prepared in Gaussia Luciferase Glow Assay Buffer (Pierce), without addition of the Cell Lysis Buffer Reagent.
8; Luminescence was measured using a ViewLux CCD imaging system (Perkin Elmer) equipped with clear filters. […] The same controls were also used for the calculation of the Z' factor, a measure of assay quality control, as previously described (Zhang et al., 1999). For the initial validation of activity in the SERCaMP assays, hits from the primary screen were assayed again at 11-concentrations (1.3 nM - 76.6 uM). SH-SY5Y-GLuc-SERCaMP cells were assayed for ER Ca2+ depletion as outlined above.
1. Zhang, J.H., Chung, T.D., and Oldenburg, K.R. (1999). […]
With `O=C(O)Cn1cnnn1` the “activity change, negative = inhibition” value was 0.0732% (inactive). For `CC(C)(c1ccc(O)cc1)c1ccc(O)cc1`, the Potency was “inactive”. For `CCOC(=O)c1ccc(O)c(O)c1`, the “activity change, negative = inhibition” value was -18.8% (inactive). With `CN1CCC(N(Cc2cccs2)c2ccccc2)CC1` the “activity change, negative = inhibition” value was 22.9% (inactive). For `CCC(=O)O[C@H]1[C@H](O[C@@H]2[C@@H](C)[C@H](O[C@H]3C[C@@](C)(OC)[C@@H](O)[C@H](C)O3)[C@@H](C)C(=O)O[C@H](CC)[C@@](C)(O)[C@H](O)[C@@H](C)C(=O)[C@H](C)C[C@@]2(C)O)O[C@H](C)C[C@@H]1N(C)C`, the Potency was “inactive”. In the case of `CC(CC1c2ccccc2CCc2ccccc21)CN(C)C` (centres undefined), the “activity change, negative = inhibition” value was -3.46% (inactive). With `C[C@H]1C[C@H](O)c2ccsc2S1(=O)=O` the “activity change, negative = inhibition” value was 13% (inactive). With `CC(C)(C)c1ccc(O)c(O)c1` the “activity change, negative = inhibition” value was 20.6% [at 157 µM] (inactive). In the case of `COC(=O)c1c(Cl)c(Cl)c(C(=O)OC)c(Cl)c1Cl`, the “activity change, negative = inhibition” value was -7.64% [at 157 µM] (inactive). With `Fc1ccc(C(c2ccc(F)cc2)N2CCNCC2)cc1` the “activity change, negative = inhibition” value was 1.04% (inactive). In the case of `Cc1cc2nc3ccc(=[N+](C)C)cc-3sc2cc1N`, the Potency was 35.5 µM (active). For `CCOc1ncc(F)c(=O)[nH]1`, the “activity change, negative = inhibition” value was -1.87% (inactive). In the case of `Cc1nc2n(c(=O)c1CCN1CCC(C(=O)c3ccc(F)cc3)CC1)CCS2`, the “activity change, negative = inhibition” value was -10.9% (inactive). For `CN1CCC(Nc2ncc3ncnc(Nc4ccc(F)c(Cl)c4)c3n2)CC1`, the Potency was “inactive”. For `CC(C)C[C@@H]1[C@H](c2ccccc2)OC(=O)N1CCCN1CCCCCC1`, the “activity change, negative = inhibition” value was -10.8% (inactive). In the case of `CN(C)CCOC(c1ccccc1)c1ccc(Br)cc1` (centres undefined), the “activity change, negative = inhibition” value was 9.74% (inactive). With `N[C@@H](Cc1cc(I)c(O)c(I)c1)C(=O)O` the “activity change, negative = inhibition” value was 10.5% (inactive). In the case of `Cc1onc(-c2ccccc2)c1C(=O)Cl`, the “activity change, negative = inhibition” value was -15.2% (inactive). For `O=C(NO)c1ccccc1`, the “activity change, negative = inhibition” value was 78.3% [at 157 µM] (inactive). In the case of `CC(C)OC(=O)c1cc2c(OCC(O)CNC(C)(C)C)cccc2[nH]1` (centres undefined), the “activity change, negative = inhibition” value was 3.09% (inactive). In the case of `O=C1NC(c2cccc([N+](=O)[O-])c2)=CCN1c1ccccc1O`, the Potency was “inactive”. In the case of `Clc1ccc2c(c1)N=C(N1CCNCC1)c1ccccc1N2`, the “activity change, negative = inhibition” value was 4.95% (inactive). For `O=C1CC(c2ccc(Cl)cc2)CC(=O)N1`, the “activity change, negative = inhibition” value was -3.4% (inactive). With `C[C@H](N)C(=O)N[C@@H](C)C(=O)NC1[C@H]2CN(c3nc4c(cc3F)c(=O)c(C(=O)O)cn4-c3ccc(F)cc3F)C[C@@H]12` (some centres undefined) the “activity change, negative = inhibition” value was 22.3% (inactive).

From PubChem BioAssay (NCATS)
Potency is read from the fitted curve at half-maximal effect.
